Source: PubChem BioAssay (Broad Institute)
The entries come from a sample that favours hits as a whole.
Tgondii IFNg: T. gondii growth inhibition under IFN-gamma | Toxoplasma gondii growth in IFN-gamma-treated host cells; hits give low values | activity change, negative = inhibition, % (test concentration not listed) | 69,000 tested, 3.8% active; in the data active means activity change below about -70%, passing the limit was not always enough;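 further: host cells are HeLa cells infected with Toxoplasma gondii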
* = called active by the depositor.

What do the screens show for `Cc1[nH]c(=O)[nH]c(=O)c1-c1ccc(C(C)N2CCCC2)cc1` (stereo not given)?
Tgondii IFNg: -1

How did O=C(c1ccc[nH]1)N1CCC2(CCC(=O)N2CC2CC2)CC1 do in these assays?
Tgondii IFNg: 0

What do the screens show for `O=c1c(N=Nc2ccccc2)c(-c2ccccc2)[nH]n1-c1ccccc1`?
Tgondii IFNg: 11

Results for CCCCN(Cc1ccco1)C(=O)c1cc(C(C)=O)c(C)[nH]c1=O ?
Tgondii IFNg: 3

How did CC(O)CNCc1ccc(-c2ccc(F)cc2)o1 (stereo not given) do in these assays?
Tgondii IFNg: -20

How did O=C(CN1C(=O)CSC1=O)NC1CCN(CC2(c3ccccc3)CCCC2)CC1 do in these assays?
Tgondii IFNg: 25

How did c1ccc(-c2nnc(-c3nc(NCCN4CCOCC4)c4ccccc4n3)o2)cc1 do in these assays?
Tgondii IFNg: -48

What do the screens show for `Cc1ncc(CO)c(CO)c1O`?
Tgondii IFNg: 6

Results for CO/N=C(/C(=O)NC1C(=O)N2C(C(=O)O)=C(CSc3nnnn3C)CSC12)c1csc(N)n1 (stereo not given) ?
Tgondii IFNg: 12

What do the screens show for `O=C(c1cccs1)N1CCCC2(CCN(c3ncccn3)C2)C1` (stereo not given)?
Tgondii IFNg: -37

Results for C[C@@H]1CN([C@@H](C)CO)C(=O)c2cc(NS(=O)(=O)c3ccc(Cl)cc3)ccc2O[C@@H](C)CCCCO[C@H]1CN(C)Cc1ccncc1 ?
Tgondii IFNg: -12

What do the screens show for `O=C1CCc2cc(S(=O)(=O)N3CCc4ccccc43)cc3c2N1CCC3`?
Tgondii IFNg: 1

What do the screens show for `Cc1cccc(CN2CCCC3(CCN(S(=O)(=O)c4cccc(F)c4)C3)C2)n1` (stereo not given)?
Tgondii IFNg: -1

What do the screens show for `Cc1ccc2c(c1)CCCN2C(=O)CN(Cc1ccccn1)CC1CCCO1` (stereo not given)?
Tgondii IFNg: 7

What do the screens show for `CCN(CC)Cc1cn2c(n1)CN(S(=O)(=O)c1ccccc1)CC2`?
Tgondii IFNg: -61

What do the screens show for `O=C(NCCc1csc(-c2ccc(Cl)cc2)n1)C(=O)Nc1ccc(F)cc1`?
Tgondii IFNg: 48

How did C[C@@H]1CN([C@@H](C)CO)S(=O)(=O)c2ccc(C#Cc3ccccc3F)cc2O[C@H]1CN(C)C(=O)Cc1cccnc1 do in these assays?
Tgondii IFNg: -90*

What do the screens show for `CCc1csc(-c2ccc(N3CCN(C(=O)C4CCN(C(C)=O)CC4)CC3)nc2)n1`?
Tgondii IFNg: 11

Results for FC(F)(F)C(Sc1ccccc1)=C(Sc1ccccc1)Sc1ccccc1 ?
Tgondii IFNg: -80*

How did Cc1ccc(C(=O)NCCNC(=O)c2ccc(C)nc2)cn1 do in these assays?
Tgondii IFNg: 19

What do the screens show for `CC12CC3CC(C)(C1)CC(C(=O)NCCCc1ccncc1)(C3)C2`?
Tgondii IFNg: -3

How did COc1ccccc1NC(=O)c1cccc(-c2cc3ccccc3oc2=O)c1 do in these assays?
Tgondii IFNg: 26

How did COc1ccccc1C1(O)CCN(Cc2ccccc2-n2cccn2)CC1 do in these assays?
Tgondii IFNg: 15

What do the screens show for `CN(C)CC1(O)CCCN(C(=O)COc2ccc(Cl)c(Cl)c2)C1` (stereo not given)?
Tgondii IFNg: -44

Results for C[C@H](CO)N1C[C@H](C)[C@H](CN(C)Cc2ccccc2C(=O)O)Oc2cc(-c3ccc(F)cc3)ccc2S1(=O)=O ?
Tgondii IFNg: 65

Results for c1ccc(CNc2nc(N3CCOCC3)nc(N3CCOCC3)n2)cc1 ?
Tgondii IFNg: -83*

How did Cc1ccc(Cl)c(CN2CCCC(Cn3ccnc3C)C2)c1F (stereo not given) do in these assays?
Tgondii IFNg: 6

How did OC(CN1CCNCC1)Cn1ccc2ccccc21 (stereo not given) do in these assays?
Tgondii IFNg: 23

Results for CC/C=C/CC(=O)Nc1cccc(NC(=O)Cc2ccccc2)c1 ?
Tgondii IFNg: -12

Results for O=C(NCCCNC(=O)c1ccco1)c1cccnc1 ?
Tgondii IFNg: 97

What do the screens show for `Clc1ccc(C2(c3ccc(-c4cn[nH]c4)cc3)CCNCC2)cc1`?
Tgondii IFNg: -72*

How did CN[C@@H]1C[C@H]2O[C@@](C)([C@@H]1OC)n1c3ccccc3c3c4c(c5c6ccccc6n2c5c31)C(=O)N[C@H]4O do in these assays?
Tgondii IFNg: -80*

What do the screens show for `Cc1nc(-c2cccc(F)c2)sc1CCNC(=O)c1ccc(OC(C)C)cc1`?
Tgondii IFNg: -47

How did COc1cc(-c2coc3cc(OCc4ccccc4)c(OC)c(O)c3c2=O)cc(OCc2ccccc2)c1OC do in these assays?
Tgondii IFNg: -79*

What do the screens show for `CCCCOc1ccc(-c2cc3c(=O)n(Cc4nc(-c5ccc(OC)cc5)oc4C)ccn3n2)cc1`?
Tgondii IFNg: 74

What do the screens show for `CCOc1ccccc1NC(=O)c1c(O)c2ccccc2n(CC)c1=O`?
Tgondii IFNg: 66

Results for Nc1ccc2ncnc(NCCc3ccc(Oc4ccccc4)cc3)c2c1 ?
Tgondii IFNg: -71*

How did COc1cccc(-n2c(=O)c(C(=O)Nc3ccc(F)cc3Cl)c(O)c3cccnc32)c1 do in these assays?
Tgondii IFNg: -2

What do the screens show for `O=C(N(c1ccccc1)c1ccc(F)cc1)C12CC3CC(CC(C3)C1)C2`?
Tgondii IFNg: -83*

Results for CCn1c(CC2CCN(C(=O)c3onc4ccccc34)CC2)nn(C)c1=O ?
Tgondii IFNg: -6

What do the screens show for `COc1ccc(-c2nc(Cn3ccn4nc(-c5ccc(OC)c(OC)c5)cc4c3=O)c(C)o2)cc1`?
Tgondii IFNg: -35

How did Cn1c(=O)c2c(ncn2CCC(=O)Nc2nc3ccccc3s2)n(C)c1=O do in these assays?
Tgondii IFNg: -48

Results for COc1ccc(-n2c(=O)n(Cc3nc(-c4ccccc4OC)oc3C)c(=O)c3cccnc32)cc1 ?
Tgondii IFNg: 11

How did Cc1ccc(S(=O)(=O)N2[C@@H]3CNC[C@H]2C3c2ccc(/C=C/c3ccccc3)cc2)cc1 (stereo not given in full) do in these assays?
Tgondii IFNg: -44

What do the screens show for `CN1CCN(CCCN2c3ccccc3Sc3ccc(Cl)cc32)CC1`?
Tgondii IFNg: 2

Results for CC1CCN(S(=O)(=O)c2ccc3c(c2)CCC(=O)N3CC(=O)N2CCCC2)CC1 ?
Tgondii IFNg: 11

How did Cc1ccc(S(=O)(=O)Nc2ccccc2C(C#Cc2ccccc2)N2CCOCC2)cc1 (stereo not given) do in these assays?
Tgondii IFNg: -54

Results for CN(C)CC/C=C1/c2ccccc2COc2ccc(CC(=O)O)cc21 ?
Tgondii IFNg: -2

Results for Cc1ccc(C(=O)Nc2ccc(CN3CCN(C)CC3)c(C(F)(F)F)c2)cc1C#Cc1cnc2[nH]ncc2c1 ?
Tgondii IFNg: -80*

Results for CN(Cc1ccc(OCC(N)=O)c(Cl)c1)Cc1cccc2ncccc12 ?
Tgondii IFNg: 0

Results for Cc1cnn(Cc2nc(-c3ccc(NC(=O)c4ccc(F)cc4F)cc3)oc2C)c1 ?
Tgondii IFNg: -4

Results for COC1CC2(CCN(Cc3nccn3C)CC2)C1 ?
Tgondii IFNg: 42

Results for CCOc1ccccc1-c1noc(-c2c(O)c3cc(F)ccc3n(C)c2=O)n1 ?
Tgondii IFNg: 17

Results for Clc1nnc(N2CCCCC2)c2ccccc12 ?
Tgondii IFNg: -88*

How did CC(C)CCN1C2(CCN(Cc3nccs3)C2)c2ccccc2S1(=O)=O (stereo not given) do in these assays?
Tgondii IFNg: -96*

Results for CCOC(=O)c1nc(N(C)c2ccc(F)cc2)c2ccccc2n1 ?
Tgondii IFNg: -13

How did Cc1nn(CCO)cc1CN1CCN(S(=O)(=O)c2ccccc2)CC1 do in these assays?
Tgondii IFNg: -7

Results for O=C(O)c1ccc(-c2ccc(O)c(F)c2)cc1 ?
Tgondii IFNg: 42

Results for CCOCC1c2c(cnn2CC2CC2)CCN1C(=O)c1cc(C)on1 (stereo not given) ?
Tgondii IFNg: -19
